Screens from PubChem.
Tg IFNy HTS = T. gondii growth inhibition with IFN-gamma, primary screen, cell-based; activity change, negative = inhibition, % (no concentration beside the values); hit rate 3.8% among 69,000; Toxoplasma gondii growth in IFN-gamma-treated host cells; stronger effect = lower value; in the data active = activity change below about -70%, passing the limit was not always enough;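 also: host cells are HeLa cells infected with Toxoplasma gondii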
The depositor's hits bear a star; ! = repeats disagree. The full list was thinned out, with hits kept by preference.

How did COc1ccc(C(=O)N2CCN(c3ncnc4cc(C(C)(C)C)sc34)CC2)cc1OC do in these assays?
Tg IFNy HTS: -85*

How did Cc1cc(C(=O)N2CCN(C3CCCCC3)CC2)cc(S(N)(=O)=O)c1C do in these assays?
Tg IFNy HTS: 16

Results for Cc1cnc(NCCCN2CCNC(=O)C2)nc1N(C)C ?
Tg IFNy HTS: -2

How did COCCN1C(=O)CCc2cc(NS(=O)(=O)c3ccccc3)ccc21 do in these assays?
Tg IFNy HTS: -27

How did CSc1sc(-c2nc(C)cs2)c(C)c1-c1ccn[nH]1 do in these assays?
Tg IFNy HTS: -86*

What do the screens show for `O=C(CC1COCCN1)NCc1cc(-c2ccccn2)no1` (centres undefined)?
Tg IFNy HTS: -3

How did Cc1noc(C)c1CN(C)C(=O)c1coc(COc2ccc(F)cc2Cl)n1 do in these assays?
Tg IFNy HTS: -54

What do the screens show for `CCc1noc(CC)c1C(=O)Nc1nc(CS(=O)(=O)c2ccc(C)cc2)cs1`?
Tg IFNy HTS: -66

How did Cc1cc(=O)oc2c(CN(C)C)c(O)ccc12 do in these assays?
Tg IFNy HTS: -2

How did CNc1cc(CC2CCN(C(C)=O)C2)ncn1 (centres undefined) do in these assays?
Tg IFNy HTS: -7

How did CN1Cc2c(C(=O)NCc3cccnc3)ncn2-c2ccccc2S1(=O)=O do in these assays?
Tg IFNy HTS: 10

What do the screens show for `CC(c1ccccn1)N(C)Cc1nc2ccccc2n1C(C)C` (centres undefined)?
Tg IFNy HTS: -20

What do the screens show for `Cc1ccc(C2c3[nH]c4ccccc4c3CCN2C(=O)c2ccccc2F)cc1` (centres undefined)?
Tg IFNy HTS: -130*

Results for O=C(Cc1coc2ccc3ccccc3c12)N1CCc2ccccc2C1 ?
Tg IFNy HTS: 16

How did O=C(NC1CCC1)[C@H]1C[C@@H]2CN(C(=O)Nc3ccc(Cl)cc3)C[C@H]1O2 do in these assays?
Tg IFNy HTS: -7

Results for Cc1ccc(S(=O)(=O)N(C)C[C@H]2Oc3cc(C#CC4CCCC4)ccc3S(=O)(=O)N([C@@H](C)CO)C[C@H]2C)cc1 ?
Tg IFNy HTS: -132*

How did C[C@H](CO)N1C[C@H](C)[C@@H](CN(C)Cc2cccc3c2OCCCO3)OCc2cnnn2CCCC1=O do in these assays?
Tg IFNy HTS: 201

What do the screens show for `CC(=O)N(C)Cc1nc2ccccc2n1CCCCOc1ccccc1Cl`?
Tg IFNy HTS: -40

How did C[C@@H]1CC[C@H](C)N1C(=O)c1cc(COc2cccc(F)c2)[nH]n1 do in these assays?
Tg IFNy HTS: 44

Results for CCc1ccccc1S(=O)(=O)N1CCc2nc(-c3ccccc3)sc2C1 ?
Tg IFNy HTS: -68

What do the screens show for `CC(C)NC(=O)Nc1ccc2c(c1)C(=O)N([C@@H](C)CO)C[C@@H](C)[C@@H](CN(C)C(=O)C1CCCCC1)OCCCC[C@H](C)O2`?
Tg IFNy HTS: 307

Results for COc1ccc(-c2ccc(-n3cnnc3)nc2C)cn1 ?
Tg IFNy HTS: -88*

What do the screens show for `Cn1nc(-c2ccccc2)cc1NC(=O)Cn1cnc(Cl)c1Cl`?
Tg IFNy HTS: 2

Results for CN1CCCn2nc(C(=O)N(C)CCC(O)c3ccccc3)cc2C1 (centres undefined) ?
Tg IFNy HTS: -1

How did Cc1ccc(-c2nc(C(=O)Nc3ccc4c(c3)OCCO4)c3n2CCCCC3)cc1 do in these assays?
Tg IFNy HTS: -94*

What do the screens show for `O=C(NCCO)C1CCCN(C2CCN(CCc3ccccc3)CC2)C1` (centres undefined)?
Tg IFNy HTS: -1

Results for COc1ccc(S(=O)(=O)CC(=O)O)cc1 ?
Tg IFNy HTS: 1

What do the screens show for `CSc1ccc(C2c3[nH]c4ccccc4c3CCN2C(=O)CCc2ccccc2)cc1` (centres undefined)?
Tg IFNy HTS: -61

Results for COC(=O)c1c(NCc2ccc(OC)c(OC)c2)c2cccc(Cl)c2[nH]c1=O ?
Tg IFNy HTS: -50

Results for Cc1[nH]c2c(CNC(=O)c3ccc[nH]3)cc(F)cc2c1C ?
Tg IFNy HTS: 2

Results for Cc1ccccc1C(=O)NCCc1csc(-c2ccc(Cl)cc2)n1 ?
Tg IFNy HTS: -32

Results for c1coc(-c2nccn2-c2ccc(-c3ccn[nH]3)cc2)c1 ?
Tg IFNy HTS: 19

Results for COc1cccc(-n2cc(CNC3CCN(S(C)(=O)=O)CC3)cn2)c1 ?
Tg IFNy HTS: -2

Results for Cc1cccc(C)c1NS(=O)(=O)c1cc2c3c(c1)CCC(=O)N3CCC2 ?
Tg IFNy HTS: -3

What do the screens show for `CCCCCCCCc1ccc(-c2ccc(C(=O)O)cc2)cc1`?
Tg IFNy HTS: 23

What do the screens show for `Cc1ccc(N2CCN(Cc3ccccc3)C3(CCN(C)CC3)C2=O)cn1`?
Tg IFNy HTS: 14

Results for CC(=O)Nc1ccc(S(=O)(=O)N2CCC(O)(c3ccccn3)CC2)cc1 ?
Tg IFNy HTS: 3

What do the screens show for `Cc1nc(-c2cccc(F)c2)sc1CCNC(=O)C(=O)Nc1ccccc1F`?
Tg IFNy HTS: 23

Results for Cc1ccc(NC(=O)Cn2ncc3c(N4CCCC4)ncnc32)cc1Cl ?
Tg IFNy HTS: -55

What do the screens show for `Cc1nc(N)ncc1C(=O)NCC(c1ccc(Cl)cc1)N1CCCCCC1` (centres undefined)?
Tg IFNy HTS: 34

How did Cc1cc(CCC(=O)O)nc(C2CCN(S(C)(=O)=O)CC2)n1 do in these assays?
Tg IFNy HTS: -33

Results for COc1cccc(CN2CCC3(CC2)OC(C(N)=O)Cn2ccnc23)c1 (centres undefined) ?
Tg IFNy HTS: 101

What do the screens show for `CCOCCCNC(=O)c1nc(C)n(C2CCN(C)CC2)c1C`?
Tg IFNy HTS: 132

How did Cc1ccc(CC(=O)N2CCC3(CC2)Nc2ccc(C)c(C)c2-n2cccc23)cc1 do in these assays?
Tg IFNy HTS: 27

What do the screens show for `CS(=O)(=O)c1ccc(-c2cnc(N)c(C(=O)Nc3ccccc3)n2)cc1`?
Tg IFNy HTS: -86*

How did CCn1cc(C(=O)N(CC2COc3ccccc3O2)C(C)C)c(C)n1 (centres undefined) do in these assays?
Tg IFNy HTS: -4

Results for CC(=O)[C@H]1CC[C@H]2[C@@H]3CC=C4C[C@@H](O)CC[C@]4(C)[C@H]3CC[C@]12C ?
Tg IFNy HTS: -74*

Results for CCN(C(=O)c1cn[nH]c1C1CCNC1)c1ccccc1 (centres undefined) ?
Tg IFNy HTS: 2

What do the screens show for `Cc1cccnc1CN1CC[C@@H]2OCCN(C(=O)c3ccco3)[C@@H]2C1`?
Tg IFNy HTS: 1

How did Cc1oc(-c2ccc(C(=O)NCCCc3ccccc3)cc2)nc1CN1CCc2ccccc21 do in these assays?
Tg IFNy HTS: 122

What do the screens show for `CCS(=O)(=O)N1CC[C@H]2[C@@H](COC)CNC(=O)[C@H]2CC1`?
Tg IFNy HTS: -11

Results for CCCn1ccnc1CN1CCCC(c2nn(C)c(=O)n2CC)C1 (centres undefined) ?
Tg IFNy HTS: 4

Results for Cc1ccc(CN2CCC3(CC2)CC(CC(=O)NC2CC2)c2ccccc2O3)o1 (centres undefined) ?
Tg IFNy HTS: -28

Results for C=CCN1CCOCC2(C1)CN(C(=O)c1ccn[nH]1)CCO2 (centres undefined) ?
Tg IFNy HTS: -8

How did COc1ccccc1-c1cc(NC(=O)c2cccc(Cn3ccnc3C)c2)n(C)n1 do in these assays?
Tg IFNy HTS: -7

What do the screens show for `COc1cc2c(N3CCN(C(=O)Nc4ccc(OC(C)C)cc4)CC3)ncnc2cc1OCCCN1CCCCC1`?
Tg IFNy HTS: -17

What do the screens show for `Cc1cc2c(cc1-c1nccn1-c1ccc3cn[nH]c3c1)OCO2`?
Tg IFNy HTS: -81*
